The list is not random: actives were taken first. Their share in the collection is about 4.6%.
PfHsp90 yeast 2: reduces growth (ATP signal) of yeast expressing P. falciparum Hsp90. 310,000 compounds, 0.32% hits. S. cerevisiae expressing PfHsp90, BacTiter-Glo ATP, 48 h; yeast lacking PDR1 and PDR3 efflux regulators. inhibition, % at 9.4 µM. AID 504621;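 active means every replicate shows inhibition above about 80%, whatever the replicate mean, limit read from the data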;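 further: 0% = DMSO neutral controls and 100% = 20 µM radicicol positive controls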
tim23-1 inh: inhibits growth of tim23-1 mutant yeast | inhibition, % at 20 µM | S. cerevisiae tim23-1 growth, BacTiter-Glo luminescence, 24 h | 330,000 compounds, 1.3% hits | AID 463212;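 active means growth inhibition of the mutant yeast at or above 50%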;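 further: temperature-sensitive mutant grown at 25 °C; plate controls were DMSO-treated mutant yeast for no effect and medium wells lacking yeast for full effect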
tim10-1 inh: inhibits growth of tim10-1 mutant yeast | S. cerevisiae tim10-1 ts strain growth, BacTiter-Glo, 24 h | inhibition, % at 20 µM | 330,000 compounds, 2.2% hits | AID 463190;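 active means inhibition of at least 40%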;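 further: mutant grown at 25 °C; 0% = DMSO wells with yeast and 100% = wells holding no yeast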
NLRP3 yeast inh: blocks the NALP3 inflammasome reconstituted in yeast; inhibition, % at 10 µM; 330,000 compounds, 0.39% hits; Yeast reconstituted NLRP3/ASC/caspase-1, beta-gal luminescence, 24 h;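 active means inhibition of 50% or more; inactive means inhibition below 50%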;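 further: plate controls were induced DMSO wells for no effect and uninduced yeast grown without galactose for full effect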
SKKanGAS inh: blocks kanamycin growth of S. pyogenes SKKanGAS strain. BacTiter-Glo, 6 h. inhibition, % at 7.5 µM. 300,000 compounds, 1.3% hits;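 active means mean replicate score, as percent of positive control median, at least 50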;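 further: strain carries kanamycin resistance gene driven by streptokinase promoter and grows in 40 µg/ml kanamycin; loss of luminescence reflects streptokinase promoter inhibition or plain growth inhibition; 0% = median of DMSO wells and 100% = positive control at its reference dose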
TIM10 inh: inhibits growth of TIM10 yeast strain | S. cerevisiae TIM10 strain growth, BacTiter-Glo luminescence, 24 h | inhibition, % at 10 µM | 330,000 compounds, 1.4% hits | AID 463195;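 active means inhibition of 40% or more at the single tested concentration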;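 further: wild-type TIM10 isogenic control strain grown at permissive 25 °C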
tim10-1 confirm: confirmation of tim10-1 mutant yeast growth inhibitors | inhibition, % at 20 µM | S. cerevisiae tim10-1 ts strain growth, BacTiter-Glo, 24 h | shares compounds with tim10-1 inh | 7,400 compounds, 56% hits;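 active means inhibition of yeast growth at or above a set limit in either of two repeat tests at 20 µM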;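 further: tim10-1 mutant grown at permissive 25 °C to find synthetic lethal compounds; 0% = DMSO yeast wells and 100% = medium wells without yeast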
The depositor's hits bear a star; . = no result given.

SMILES | PfHsp90 yeast 2 | tim23-1 inh | tim10-1 inh | NLRP3 yeast inh | SKKanGAS inh | TIM10 inh | tim10-1 confirm
COc1ccccc1NC(=O)C(C)OC(=O)/C=C/c1ccc2ccccc2n1 (configuration not stated) | 5.1 | 45.8 | 51.6* | 8.6 | -7.2 | 14.3 | 30.1*
Cc1ccccc1CSCC(=O)N1CCN(c2ccccc2)CC1 | -14.3 | 26.9 | 44.0* | -8.6 | -3.1 | 10.1 | 22.6
S=C(N/N=C/c1ccccc1Cl)Nc1cccc(Cl)c1Cl | -42.0 | 30.2 | 41.5* | 31.6 | -7.0 | 25.4 | 16.0
COc1ccc(S(=O)(=O)N2CCN(C(=O)c3ccc([N+](=O)[O-])o3)CC2)cc1 | -3.1 | 35.4 | 50.5* | 27.4 | 6.3 | 27.6 | 45.1*
O=C(COC(=O)c1cccc(OC(F)F)c1)NCC1CCCO1 (configuration not stated) | -8.9 | 11.1 | 19.0 | 4.9 | . | -0.8 | .
CN1CCN(c2ccccc2NC(=O)c2ccc(-c3ccc(Cl)c(Cl)c3)o2)CC1 | . | 23.7 | 54.9* | 30.4 | 31.2 | 38.3 | 37.5*
O=C(CN1C(=O)c2ccccc2S1(=O)=O)NCCc1ccc(F)cc1 | 11.5 | 6.3 | 1.8 | 12.6 | . | 3.7 | .
COc1ccc(NC(=O)C(Cl)=C(Cl)Cl)cn1 | 13.6 | -21.4 | -37.0 | 4.1 | 1.7 | -16.5 | .
CN(C)c1ccc(C(=S)N2CCN(S(=O)(=O)c3ccccc3)CC2)cc1 | -17.3 | 20.9 | 40.3* | -4.3 | -8.4 | 19.2 | 20.2
C/C(=N\NC(N)=S)C12CC3CC(CC(C3)C1)C2 | -13.7 | 46.2 | 43.4* | 11.5 | -6.7 | 26.4 | -21.2
COCCOc1cc(Nc2nnc(C(F)(F)F)s2)c(Cl)cc1Cl | -7.1 | 29.2 | 46.3* | -22.2 | 0.2 | 23.0 | 27.5
O=C(CCNc1ccc(F)cc1)c1cccc([N+](=O)[O-])c1 | -14.2 | 12.8 | 40.3* | 15.4 | -1.4 | 15.4 | 43.0*
N#C/C(=C\c1cccc(O)c1)c1nc2ccccc2o1 | 1.5 | 44.6 | 23.1 | 18.6 | -3.5 | 39.8 | .
CCOc1ccc(N2C(=O)/C(=C/c3ccccn3)SC2=S)cc1 | . | 6.5 | 6.1 | 9.5 | -1.9 | 14.9 | .
CCS(=O)(=O)c1ncc(Cl)c(C(=O)Nc2ccc(S(=O)(=O)N3CCCC(C)C3)cc2)n1 (configuration not stated) | -40.0 | 38.8 | 42.7* | 15.8 | 37.3 | -3.3 | -2.8
CC(C)c1ccc(NC(=S)N2CCN(S(=O)(=O)c3ccccc3)CC2)cc1 | 9.7 | 27.9 | 41.3* | 20.1 | 1.5 | 14.8 | 26.5
CN(C)c1ccc(C(=S)N2CCN(c3ccccc3)CC2)cc1 | -0.1 | 43.3 | 46.0* | 3.8 | 9.0 | 32.3 | 36.3*
CC(=O)c1cccc(NC(=O)c2cc(Cl)sc2Cl)c1 | -32.5 | 25.4 | 42.5* | -9.2 | -4.0 | 23.1 | 19.8
O=C(c1cc2c(s1)-c1ccccc1OC2)N1CCc2ccccc2C1 | -23.9 | 37.9 | 23.9 | 8.1 | 33.5 | 13.5 | .
CC1(C)C2CCC(C2)C1C/C=N/NC(N)=S (configuration not stated) | 8.0 | 30.4 | 45.6* | -27.4 | -4.8 | 17.0 | -5.9
Cc1ccc(-c2csc3ncnc(-n4nnc5ccccc54)c23)cc1C | 6.1 | 38.0 | 42.5* | -0.4 | -2.3 | 24.8 | 31.3*
N/C(=N\OC(=O)CCCc1ccccc1)c1ccccc1 | -4.3 | 35.1 | 44.9* | 12.8 | 10.0 | 34.8 | 43.7*
COC(=O)NNC(=O)COc1ccc2ccccc2c1Br | -23.5 | 29.9 | 45.5* | 9.9 | -1.9 | 21.6 | 24.6
Fc1cc(F)cc(Nc2nc(Cl)nc(NC3CCCC3)n2)c1 | -24.6 | 34.9 | 45.3* | 5.1 | . | -9.0 | 19.4*
N=c1oc2cc(O)ccc2cc1C(=O)Nc1ccc(Cl)cc1 | 6.6 | 43.5 | 44.4* | -22.6 | 10.8 | 25.2 | 23.9
SMILES | PfHsp90 yeast 2 | tim23-1 inh | tim10-1 inh | NLRP3 yeast inh | SKKanGAS inh | TIM10 inh | tim10-1 confirm
Cc1ccc(C(=O)Nc2nc(-c3cccnc3)cs2)o1 | -10.4 | -4.4 | -10.9 | 7.0 | -4.4 | 3.8 | .
O=C(O)C(Oc1ccc(Cl)cc1)c1ccc(Cl)cc1 (configuration not stated) | -8.8 | . | . | . | . | . | .
FC(F)(F)c1cccc(NC(=S)NC(c2ccccc2)c2ccccc2)c1 | -21.3 | . | . | . | 11.6 | . | .
Cc1c(C(=O)N2CCOCC2)sc2nc(-c3ccccc3)cn12 | 44.8 | 7.5 | 6.3 | 5.8 | -0.7 | -10.6 | .
CC1CCN(S(=O)(=O)c2cc3c4c(c2)CCN4C(=O)CC3)CC1 | . | 9.7 | -0.2 | 3.6 | -12.2 | -4.9 | .
Cc1cccc(NC(=O)N2CCc3ccccc3C2)c1C | -1.2 | 23.5 | 17.0 | 25.5 | 9.4 | 9.4 | .
O=C(COC(=O)C12CC3CC(CC(C3)C1)C2)NC12CC3CC(CC(C3)C1)C2 | 1.5 | 28.0 | 41.0* | 18.7 | 5.9 | 38.0 | 38.8*
CCn1c(SCc2ccccc2)nnc1-c1cccs1 | . | 37.1 | 39.1 | 14.2 | -6.3 | 30.7 | .
COc1ccc(-c2cc(=O)oc3cc(OC(=O)C4CCCCC4)c(Cl)cc23)cc1 | -61.0 | 36.8 | 44.0* | -14.9 | 20.4 | 38.1 | 36.1*
Oc1ccc(-c2csc(-c3c[nH]c4ccccc34)n2)c(O)c1 | -10.7 | 35.5 | -21.5 | 21.9 | 45.2 | -15.1 | .
CCCc1nnc(SCC(=O)N2CCCC2)n1Cc1ccco1 | -7.9 | 3.4 | -16.1 | 6.8 | 1.9 | -4.9 | .
Cc1ccc(S(=O)(=O)N/N=C\c2cc([N+](=O)[O-])ccc2Cl)cc1 | -18.6 | 37.3 | 46.1* | 10.1 | 4.6 | 21.9 | 32.2*
N#CC1=C(N)Oc2cc3c(cc2C1c1ccc(Cl)cc1)OCO3 (configuration not stated) | 18.1 | 29.2 | 43.5* | 12.4 | 27.3 | -11.1 | -10.8
N#CC1(Nc2ccccc2)C(=O)Nc2ccccc21 (configuration not stated) | 5.7 | 19.2 | 11.8 | 17.9 | 17.4 | -7.4 | .
N/C(=N\OC(=O)CCCc1ccccc1)c1cccc([N+](=O)[O-])c1 | 5.1 | 32.0 | 45.6* | -6.9 | 2.3 | 35.3 | 42.2*
Cc1ccc(N2CC(NC(=O)C(=O)c3c[nH]c4ccccc34)CC2=O)cc1C (configuration not stated) | 17.1 | -23.1 | -8.9 | 20.4 | -0.1 | 0.3 | .
Fc1ccc(CSc2ncnc3c2oc2ccccc23)cc1 | -1.9 | . | . | . | . | . | .
CCN(CC)S(=O)(=O)c1ccc2oc(C(=O)N3CCc4ccccc4C3)c(C)c2c1 | 30.4 | 33.5 | 42.9* | 0.3 | 6.4 | 4.5 | 30.3*
Cc1occc1C(=O)N/N=C/C=C\c1ccccc1[N+](=O)[O-] | -11.2 | 8.9 | 6.3 | 2.6 | 2.9 | 3.2 | .

Source: PubChem (several laboratories)
